Screening data (PubChem BioAssay)
Compounds with a hit are over-represented: about 1.1% of the library has one in this group of screens.
Mtb bLac sens: beta-lactam sensitization of Mtb H37Rv; inhibition, % at 25 µM; actives 0.27% (n = 330,000); AID 434955; M. tuberculosis H37Rv growth with meropenem, percent inhibition;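 also: growth measured after seven days incubation then overnight dye step; 0% = bacteria only wells and 100% = bacteria with antibiotic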
Mtb BioA inh: BioA (M. tuberculosis) enzyme inhibition; actives 0.096% (n = 360,000); purified M. tuberculosis BioA enzyme, plate reader; inhibition, % at 9.99 µM; in the data active = inhibition above about 40%
Yp Topo-I inh: blocks Yersinia pestis topoisomerase I activity. Y. pestis Topo-I cleavage product accumulation, plate reader. activity, % at 10 µM. actives 0.064% (n = 360,000). AID 504884; in the data active = activity above about 50%, passing the limit was not always enough
RecA intein inh: blocks M. tuberculosis RecA intein splicing. cell-free RecA intein splicing, fluorescence. inhibition, % (concentration not given with the values). actives 0.75% (n = 290,000); in the data active = inhibition above about 30%;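 also: 0% = vehicle wells and 100% = reference inhibitor control wells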
Target sequence (P9WHJ3 whole entry, looked up): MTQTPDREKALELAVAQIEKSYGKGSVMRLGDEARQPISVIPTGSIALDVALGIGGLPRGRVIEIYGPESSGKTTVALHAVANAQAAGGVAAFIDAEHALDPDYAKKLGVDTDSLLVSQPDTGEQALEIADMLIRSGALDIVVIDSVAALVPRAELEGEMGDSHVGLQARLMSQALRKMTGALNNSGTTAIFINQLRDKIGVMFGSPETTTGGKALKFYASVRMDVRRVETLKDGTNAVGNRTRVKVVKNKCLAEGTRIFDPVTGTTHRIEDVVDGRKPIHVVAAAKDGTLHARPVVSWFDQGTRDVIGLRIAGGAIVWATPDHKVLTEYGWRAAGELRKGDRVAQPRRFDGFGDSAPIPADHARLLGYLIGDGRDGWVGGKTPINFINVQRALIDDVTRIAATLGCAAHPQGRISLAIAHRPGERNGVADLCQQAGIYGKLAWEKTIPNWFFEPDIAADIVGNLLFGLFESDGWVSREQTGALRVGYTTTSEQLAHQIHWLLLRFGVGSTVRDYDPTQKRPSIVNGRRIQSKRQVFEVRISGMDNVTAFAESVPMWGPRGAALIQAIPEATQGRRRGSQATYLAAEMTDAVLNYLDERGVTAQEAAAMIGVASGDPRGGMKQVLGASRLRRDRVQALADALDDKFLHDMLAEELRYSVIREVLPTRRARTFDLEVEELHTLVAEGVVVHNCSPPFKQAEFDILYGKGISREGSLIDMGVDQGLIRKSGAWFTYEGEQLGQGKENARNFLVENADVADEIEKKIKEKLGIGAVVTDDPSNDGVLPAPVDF
CCHF vOTU inh: CCHFV vOTU protease inhibition. Pep-AMC fluorescence. inhibition, % at 11.5 µM. actives 0.55% (n = 370,000); in the data active = inhibition above about 30%; also: 0% = vehicle wells with enzyme and 100% = no enzyme wells
BJeLR lethal: kills HRASV12-expressing BJeLR cells. BJeLR (HRASV12) viability, CellTiter-Glo ATP luminescence, 48 h. inhibition, % (concentration not given with the values). AID 1554. actives 0.17% (n = 300,000); in the data active = inhibition above about 50%
GFP chromophore: counter-screen GFP chromophore formation inhibition. shares compounds with RecA intein inh. cell-free GFP chromophore formation, fluorescence. EC50, µM. actives 83% (n = 2,100). AID 434968
* marks the source's active call; other numbers are inactive results; x = no result shown. Unless noted, no rule for the calls is given here.

SMILES	Mtb bLac sens	Mtb BioA inh	Yp Topo-I inh	RecA intein inh	CCHF vOTU inh	BJeLR lethal	GFP chromophore
Cc1cc(O)c(Sc2ncn[nH]2)cc1NS(=O)(=O)c1ccc(Cl)cc1	0	-10	-11	x	-3	x	x
CCN(CC)CCOc1ccc(Br)cc1	-3	0	3	-2	-16	-7	x
O=C(Cc1cc(=O)[nH][nH]1)N/N=C/c1cccc(Cl)c1Cl	-2	x	-1	94*	17	-12	11*
CN1CCc2nc(SCc3ccc(Cl)cc3)c(C#N)c(-c3cccs3)c2C1	x	x	x	60*	14	-6	8.7*
Cc1cc(OC(=O)c2ccccc2)n(CCC#N)n1	-7	1	0	85*	11	-4	11*
O=c1cc(C2CCNCC2)[nH][nH]1	-11	-1	1	87*	16	-3	5.4*
COc1ccc(-c2csc(CCN3N=C(C)CC3=O)n2)cc1	2	0	-7	86*	7	3	4.8*
COc1cccc(N2CC(C(=O)Nc3nnc(SCC(=O)c4ccccc4)s3)CC2=O)c1 (stereo unspecified)	8	x	3	94*	-6	6	>38
Cc1onc(-c2ccccc2)c1-c1nc2ccccc2c(=O)o1	10	1	3	32*	19	-2	2.3*
Cc1cccc(C(=O)NC2CCCCCCC2)c1	-3	0	21	2	4	-5	x
CN1CCN(C(=O)C[C@H]2CC[C@H]3[C@@H](COC[C@H](O)CN3Cc3cccc(Cl)c3)O2)CC1	x	2	x	x	x	x	x
O=C1/C(=C\c2cccc(O)c2O)SC(=S)N1Cc1ccccc1	-1	-1	-31	36*	10	-10	39*
COC(=O)c1c(NC(=O)/C=C/C(=O)O)sc(Cc2ccccc2)c1C	-1	x	-2	51*	x	0	24*
COc1ccc(Nc2nc(N3CCCCC3)nc3ccccc23)c(OC)c1	91	1	-7	93*	-4	1	>38
Cc1noc(C)c1NC(=O)Nc1ccc2c(c1)CC(=O)N([C@@H](C)CO)C[C@@H](C)[C@H](CN(C)Cc1ccc(Cl)c(Cl)c1)O2	x	-2	x	x	x	x	x
Cc1[nH]n(-c2ccccc2)c(=O)c1C(C[N+](=O)[O-])c1ccc(Cl)cc1 (stereo unspecified)	100	x	-5	82*	22	10	15*
O=C(C[C@H]1CC[C@@H]2[C@H](COC[C@H](O)CN2Cc2nccs2)O1)NCc1ccc(Oc2ccccc2)cc1	x	-1	x	x	x	x	x
CCCC(=O)Nc1ccc2c(c1)C(=O)N(C)C[C@H](OC)[C@H](C)CN(C(=O)c1ccccn1)[C@@H](C)CO2	x	1	x	x	x	x	x
CC(=O)N1CC2(c3ccccc3)CN(C(C)=O)CC(c3ccccc3)(C1)C2=O	-4	x	-9	62*	-6	25	>38
CC(C)NC(=O)Nc1ccc2c(c1)C(=O)N([C@@H](C)CO)C[C@@H](C)[C@H](CN(C)C(=O)NC1CCCCC1)OCCCC[C@H](C)O2	x	-2	x	x	x	x	x
C[C@@H]1CN([C@@H](C)CO)C(=O)c2cccc(NC(=O)C3CCCCC3)c2O[C@@H]1CN(C)C(=O)Nc1ccc(F)cc1	x	6	x	x	x	x	x
O=C(CCNC(=O)c1ccc(Cl)cc1)NC1CCCCCC1	-12	-1	6	x	0	x	x
COC(=O)C(C#N)C(c1cccnc1)c1c(C)[nH][nH]c1=O (stereo unspecified)	3	0	7	85*	5	1	7.8*
CN1CCN(C(=O)CCCN2C(=O)/C(=C/c3ccccc3)SC2=S)CC1	-2	1	24	6	5	20	x
COc1cc(N)c2ncccc2c1SC	x	x	-6	x	28	x	x
COc1ccc(NC(=O)Cn2ncc(Cl)c(Cl)c2=O)cc1S(=O)(=O)N1CCOCC1	-5	2	3	43*	0	7	31*
CO[C@H]1CN(C)C(=O)c2cc(NC(=O)Nc3cccc(F)c3)ccc2OC[C@@H](C)NC[C@@H]1C	x	6	x	x	x	x	x
